Assay results: the supplement of paper PMC7156485
A number with no mark means an inactive call.

system: TDF; assay: H1.0 immunofluorescence intensity relative to DMSO (% of DMSO); higher = stronger H1.0 induction, active = 120 or more; conditions: concentration: 10 µM; 24 h
Procedure, shortened: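 Using 384-well plates with 800 cells per well in RPMI plus 10% FBS, HCC1569 and TDF cells were exposed to compounds at 10 µM, in triplicate, for 24 h at 37 °C. Imaging of six fields per well at ×10 followed H1.0 and DAPI staining. The reported quantity, H1.0 nuclear intensity or cell number, is a median of replicates given as percent of the plate control, and HCC1569 values were smoothed for positional effects.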
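Further: TDF is a line of transformed human dermal fibroblasts of mesenchymal origin.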

SMILES | H1.0 immunofluorescence intensity
O=c1c(O)c(-c2ccc(O)cc2)oc2cc(O)cc(O)c12 [Kaempferol] | 93.5
CC1=C(C)C(=O)C(CCCCC#CCCCC#CCO)=C(C)C1=O [Docebenone] | 103
CCCCCCCCCC(=O)NC(CN1CCOCC1)C(O)c1ccccc1.Cl (racemic) | 105
CN(C)CCC(c1ccc(Br)cc1)c1ccccn1.O=C(O)C=CC(=O)O (single isomer, unassigned; (+)) [(+)-Brompheniramine maleate] | 113
CC(=O)NC(CSCC=C(C)CCC=C(C)C)C(=O)O (configuration not stated) | 93
COc1ccc(Cl)cc1NC(=O)Nc1cc(C)nc2ccccc12 [N-(5-Chloro-2-methoxyphenyl)-N'-(2-methyl-4-quinolinyl)urea] | 104
O=c1onc2cnc3ccccc3n12 | 103
CC1(NC(=O)CBr)CCC(C(C)(C)NCC(O)COc2cccc3[nH]ccc23)CC1 (racemic) | 93.2
CCN1CCCC1CNC(=O)c1c(OC)ccc(Br)c1OC (configuration not stated) [Remoxipride] | 96.7
Cc1cccc(Nc2ccccc2C(=O)O)c1C [Mefenamic acid] | 104
NC(CCC(=O)NC(CS)C(=O)NCC(=O)O)C(=O)O (configuration not stated) [Glutathione] | 91
Cc1cc(Nc2nc(-c3ccccc3)nc3ccccc23)n[nH]1 [GSK-3 Inhibitor XIII] | 112
O=C(CCc1ccc(O)cc1)c1c(O)cc(O)cc1OC1OC(CO)C(O)C(O)C1O (configuration not stated) [Phlorizine] | 102
CCN(CC)CC#CCOC(=O)C(O)(c1ccccc1)C1CCCCC1.Cl (configuration not stated) [Oxybutynin Chloride] | 94.5
COc1cc(C(=O)c2ccc3ncccc3c2)cc(OC)c1OC [quinolin-6-yl(3,4,5-trimethoxyphenyl)methanone] | 209 (active)
Cc1cn(C2CC(N=[N+]=[N-])C(CO)O2)c(=O)[nH]c1=O (configuration not stated) [3'-Azido-3'-deoxythymidine] | 96.8
CNC(=O)c1cc(Oc2ccc(NC(=O)Nc3ccc(Cl)c(C(F)(F)F)c3)cc2)ccn1 [Sorafenib] | 108
CON=C(C(=O)NC1C(=O)N2C(C(=O)O)=C(COC(C)=O)CSC12)c1csc(N)n1 (configuration not stated) [Cefotaxime Acid] | 96.3
Nc1ccccc1NC(=O)CCCCCCC(=O)Nc1ccccc1 [N~1~-(2-aminophenyl)-N~8~-phenyloctanediamide] | 92.6
COc1cc2oc(=O)ccc2cc1O [Isoscopoletine] | 102
CC(C)=CCCC(C)=CCCC(C)=CCSCC(=O)O [Farnesylthoiacetic acid] | 97.7
COc1ccccc1O [Guaiacol] | 92.7
